This assay has as its system VDR:RXRa (NR concentration 270 nM, RXRa partner concentration 90 nM). The assay is described as follows: PBM binding z-score (relative to random genomic background probes); higher = stronger binding; sequences stand for … in GC…GCGATTGACAGCGTAGAATGAAGG
The procedure: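 Protein-binding microarray (Agilent 4x180K custom design, double-stranded 60-nt probes: 5' GC cap, 34-nt variable region, 24-nt constant primer region; full probe sequence given). Purified or IVT nuclear receptor:RXRα heterodimers (3:1 NR:RXRα, mostly 270:90 nM) or homodimers were incubated for 1 h in PBS with 2% milk and no ligand, then detected with Alexa488 antibodies. Fluorescence from o1-orientation probes (~5 replicates averaged) was converted to z-scores against 500 random hg19 background probes. Variable regions are seed direct-repeat (DR0–DR5) sites, all their single-nucleotide variants and half-site ablations.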
TTACCATGGTGAGCTGAGGTCGTTGATCCAACTC: the PBM binding z-score came to 1.57.
TCGAGTAGGTTAGGGGCATTGAGAATGGCGTCGA: the PBM binding z-score worked out at 0.491.
Next, CGTCAAAGTGCAACTAAGGTAACGTAAAGCACGC: 0.866; CCTGCTGGGTCAATGGTCAGCTAAAGCAGCTCGC: 0.85.
Next, CCTACTGGGCCAAGAAGGTCATTGATGCCGATAA: 3.97; ATATGTAGGTTAAGGGTCGTTCAGGTTGGTTCGC: 3.88.
The result for CCTCGGAGGACAACAGGAAGTCAGAGCTGCCAGA reads -0.718; that for GATACAGGGTCAGCTAGAGCCCAGAGTATGGAAA, 2.26.
As to ACTTACGGGGCAACGAGGTTATAGCACGCGTATA, the PBM binding z-score came to 5.28.
The result for ACTAGTAGGCCAAGTTTGGGTCACTCAAACAAAG reads 0.967; that for TCTTGTAGATCAAAGGTTAAGTAAGCCGAAGCCT, 2.04; that for TCTAGCATGCCAGAGGGTCACTCAAGAGGTACGG, 1.46.
The result for CCTACTGGGCCACGAAAGGTCATTGAGTCAGTGA reads 4.67.
The result for TAGCCTAGGTCAGATCGGGCCACTATACGCTATA reads 1.39; that for AGAATGAGGTTACCAAAGATCGGGGAAACGCTTG, 1.3; that for CGAATTAGGTCAGAACAGGACAGTGAAGGATGAT, 0.932.
Sequence CCGAGTAGGTTATGGGGCATCCAGGCAACGGTGA yielded a PBM binding z-score of -0.0665.
In turn, GCTCGGAGCACAAGGTCAGAGCTTTGTCCGTAGA gave a PBM binding z-score of 1.2.
The result for TTACCAAGGTGAAAGGTCGCTGATGCACGCCTTG reads 2.72; that for TCATTTAGGTAAAAGGTGAAAGTCGGTGTGGTAA, 1.4; that for GATACAGGGTTAGCTAGAGGCCAGAGTATGGAAA, 0.139.
The result for GGAACGAGTGCATTCGAGTTGATAGCATGGCGAT reads 2.95.
Consider ACTAGCAGGCCAAGTATGGGTCACTCAAACAAAG, for which the PBM binding z-score came to 0.573.
The result for TCTTGTAGATTAGCAGGTTAAGAAAGCTGGCCAA reads 0.63; that for CCTACTGGGCCAAAAAGGTCTTTGATGCCGATAA, -0.154.
Next, CGTCCAAGGTCAAGGTTAGTGAAAGAGACTCGAA: 3.93; TCTTGTAGATCCGCAGGTTAAGAAAGCTGGCCAA: 0.237.
The result for CAACCAAGGTGAACAAGGTCGTTGATTACTATTC reads 5.89.
In the case of TATACAGGGTCAAAGGCCAGAGTCCGAATGTCGA, the PBM binding z-score stood at 4.8.
Next, AGTCAAAGTTCAGGACGAGGCAACGTAAAGCACG: 1.93.
Take TCTTGTAGATCAAGCAGGTTAAGAAGGCCTGAGT: the PBM binding z-score came to 0.55.
The result for CCGACTGGGGCACAAGGTTACCATAAGCCAGCCC reads 0.209; that for ATCTCTAGGTAAGACTCAGTCCAGTGAAGAACGC, 0.327; that for GCGACTGGGTCATCAGCAGGTTACCATAACTTAA, 2.27.
The result for AGAACGAGGGCAATGACTTGATAGCACGGGTGGC reads 0.34; that for CGGACTAGGTCAGAACAGGACAGTGAAGGATGAT, 0.538; that for AATACAGGGTCATCGTAGGCCAGAGAACGCACAG, 5.24.
The result for TCGAGTCGGTTACCAATGGGGCATTCAGCTTTCT reads -0.384; that for CAGCCTAGGTCAAGGCCAGTATAGGAGGAACGTT, 1.3.
The sequence AGAATGAGGTTATTAAGATCACGGAATTGCGGTC yielded a PBM binding z-score of 3.68.

The record behind these values is the supplement of paper PMC6555819.
